Here are results for nine compounds from PubChem BioAssay (Tox21).

Experiment [1] in a line: qHTS assay to identify small molecule agonists of the peroxisome proliferator-activated receptor delta (PPARd) signaling pathway - cell viability counter screen (AID 743211; active means well fitted curve in the direction sought with a large enough effect in the repeat runs; an effect the other way counts as inactive or inconclusive; further: nearly all actives have a fitted effect of over 55% in size). In short, it runs like this: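 HEK293H PPARd-bla, 3000 cells/well; 5 h preincubation 37C/5% CO2; cpd in DMSO, 17 h 37C; B/G FRET substrate 2 h RT; CellTiter-Glo 30 min RT, luminescence.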
Background: qHTS replaces the single test concentration by a dilution series.

Experiment [2] deals with Peroxisome proliferator-activated receptor delta (Homo sapiens) (UniProt Q03181). The experiment is described as follows: qHTS assay to identify small molecule agonists of the peroxisome proliferator-activated receptor delta (PPARd) signaling pathway (AID 743212).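 Further: HEK293H cells with PPARd UAS beta-lactamase reporter GeneBLAzer system.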 The method, boiled down: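 Beta-lactamase reporter read by fluorescence (LiveBLAzer B/G FRET, 2 h, room temperature). Test agents, in DMSO, incubated at 37 C with PPARd-bla HEK293H cells.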

Experiment [3] can be described thus: qHTS assay to identify small molecule antagonists of the peroxisome proliferator-activated receptor delta (PPARd) signaling pathway - cell viability counter screen (AID 743213; active means well fitted curve in the direction sought with a large enough effect in the repeat runs; an effect the other way counts as inactive or inconclusive; further: nearly all actives have a fitted effect of over 50% in size). In short, it runs like this: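 Agonist-stimulated (L165041, 300 nM final) HEK293H PPARd UAS-bla cells are exposed to compounds for 17 h at 37 C, and ATP-based luminescence (CellTiter-Glo) from the same wells reports cytotoxicity.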

Experiment [4] concerns the target Peroxisome proliferator-activated receptor delta (Homo sapiens) (UniProt Q03181). The experiment is described as follows: qHTS assay to identify small molecule antagonists of the peroxisome proliferator-activated receptor delta (PPARd) signaling pathway (AID 743215; active means well fitted inhibition curve with a large enough effect in the signal ratio in the repeat runs, not every such curve was filed as active; the % refers to the signal ratio; further: potency means the concentration at half of the fitted maximal effect). The method, boiled down:
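Here, a reporter line (HEK293H, beta-lactamase under a UAS) measures PPARd signaling. Compounds are tested against agonist L165041 at 300 nM final concentration over 17 h at 37 C, with fluorescence read after substrate.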

For experiment [5], the target named is Bile acid receptor (Homo sapiens) (UniProt Q96RI1). The experiment is described as follows: qHTS assay to identify small molecule antagonists of the farnesoid-X-receptor (FXR) signaling pathway (AID 743217; active means well fitted inhibition curve with a large enough effect in the signal ratio in the repeat runs, not every such curve was filed as active; the % refers to the signal ratio). The method, boiled down:
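Test compounds are pin-transferred onto FXR-bla HEK 293T cells, then chenodeoxycholic acid is added at 50 uM final. After 16 h at 37 °C, LiveBLAzer B/G substrate is applied for 2 h at room temperature and fluorescence read.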

Experiment [6] shares this target. The experiment in a line: qHTS assay to identify small molecule agonists of the farnesoid-X-receptor (FXR) signaling pathway (AID 743220; active means well fitted activation curve with a large enough effect in the signal ratio in the repeat runs, not every such curve was filed as active; the % refers to the signal ratio). The method, boiled down:
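FXR-UAS-bla HEK 293T cells carrying a UAS-driven beta-lactamase reporter were plated for 5 h at 37C/5% CO2, then exposed to DMSO-dissolved Tox21 10K compounds for 16 h at 37C. A LiveBLAzer B/G FRET substrate was loaded for 2 h at room temperature before fluorescence reading.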

A short description of experiment [7]: qHTS assay to identify small molecule agonists of the vitamin D receptor (VDR) signaling pathway - cell viability counter screen (AID 743224; active means well fitted curve in the direction sought with a large enough effect in the repeat runs; an effect the other way counts as inactive or inconclusive; further: series mostly up to about 63 µM; nearly all actives have a fitted effect of over 50% in size). In short, it runs like this: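 CellTiter-Glo viability readout on VDR-bla cells, measured after 16 h of compound treatment at 37C in the same wells.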
Experiment [8] is described as follows: qHTS assay to identify small molecule agonists of the NFkB signaling pathway - cell viability counter screen (AID 1159515). Further: nearly all actives have a fitted effect of over 55% in size. Further: potency means the concentration at half of the fitted maximal effect. The method, boiled down: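 Tox21 library compounds were tested for cytotoxicity against NFkB-bla ME-180 cells during a 5 hr exposure at 37 C. CellTiter-Glo luminescence served as the viability read-out.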
The nature of experiment [9]: qHTS assay to identify small molecule agonists of the endoplasmic reticulum stress response signaling pathway (AID 1159516; active means well fitted activation curve with a large enough effect in the signal ratio in the repeat runs, not every such curve was filed as active; the % refers to the signal ratio). The method, boiled down: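 Fluorescence at 460 and 530 nm (405 nm excitation) reports beta-lactamase from an ER stress response element in HeLa cells treated 5 hr at 37 C.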
The nature of experiment [10]: qHTS assay to identify small molecule agonists of the endoplasmic reticulum stress response signaling pathway - cell viability counter screen (AID 1159517). Further: nearly all actives have a fitted effect of over 50% in size. Further: potency means the concentration at half of the fitted maximal effect. In short, it runs like this: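 Cytotoxicity of test compounds toward ESRE-bla HeLa cells was assessed after 5 hr exposure. The luminescent CellTiter-Glo signal was measured 30 min after reagent addition.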
The nature of experiment [11]: qHTS assay to identify small molecule antagonists of the retinoid-related orphan receptor gamma (ROR-gamma) signaling pathway - cell viability counter screen (AID 1159520; active means well fitted curve in the direction sought with a large enough effect in the repeat runs; an effect the other way counts as inactive or inconclusive; further: nearly all actives have a fitted effect of over 50% in size; further: potency means the concentration at half of the fitted maximal effect). The method, boiled down:
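Tet-on ROR gamma CHO cells (1,000/well) were plated 4 hr, given compounds in DMSO for 2 hr at 37 C, then induced with 1 uM final doxycycline for 16 hr. Viability was read as ATP by CellTiter-Glo luminescence after 30 min.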

Experiment [12] addresses Nuclear receptor ROR-gamma (Homo sapiens) (UniProt P51449). The experiment is described as follows: qHTS assay to identify small molecule antagonists of the retinoid-related orphan receptor gamma (ROR-gamma) signaling pathway (AID 1159521; active means well fitted curve in the direction sought with a large enough effect in the repeat runs; an effect the other way counts as inactive or inconclusive; further: nearly all actives have a fitted effect of over 50% in size; further: potency means the concentration at half of the fitted maximal effect). In short, it runs like this: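 CHO Tet-on RORγ, RORE-luc reporter. Cpd 2 h pre-incubation, then dox hyclate 1 uM final, 16 h, 37 C/5% CO2. ONE-Glo luminescence; decrease = antagonist.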

A short description of experiment [13]: qHTS assay to identify small molecule agonists of the AP-1 signaling pathway - cell viability counter screen (AID 1159525). Further: nearly all actives have a fitted effect of over 55% in size. The method, boiled down:
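Each titration point was normalised to DMSO and tetra n-octyl ammonium bromide controls. The read was Cell Titer Glo luminescence after 30 min at RT, following 5 h compound exposure of ME-180 AP-1-bla cells at 37 °C.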

A short description of experiment [14]: qHTS assay to identify small molecule agonists of the AP-1 signaling pathway (AID 1159526).
Experiment [15] can be described thus: qHTS assay to identify small molecule agonists of the farnesoid-X-receptor (FXR) signaling pathway - cell viability counter screen (AID 743218; active means well fitted curve in the direction sought with a large enough effect in the repeat runs; an effect the other way counts as inactive or inconclusive; further: nearly all actives have a fitted effect of over 45% in size). In short, it runs like this:
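Quantitative HTS counter screen measuring ATP-based viability via CellTiter-Glo luminescence in HEK 293T cells carrying a UAS-driven beta-lactamase reporter, after 16 h compound exposure at 37 C.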

Experiment [16] can be described thus: qHTS assay to identify small molecule antagonists of the farnesoid-X-receptor (FXR) signaling pathway - cell viability counter screen (AID 743221; active means well fitted cell-killing curve with a large enough effect in the repeat runs, not every such curve was filed as active; further: nearly all actives have a fitted effect of over 50% in size; further: potency means the concentration at half of the fitted maximal effect). The method, boiled down: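 Luminescence from CellTiter-Glo measures cytotoxicity in GeneBLAzer FXR-UAS-bla HEK 293T cells. Cells were exposed to compounds with 50 uM chenodeoxycholic acid (final) for 16 h at 37 C, in wells also used for the reporter readout.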

For experiment [17], the target named is Vitamin D3 receptor (Homo sapiens) (UniProt P11473). The experiment in a line: qHTS assay to identify small molecule agonists of the vitamin D receptor (VDR) signaling pathway (AID 743222). In short, it runs like this:
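Tox21 cell reporter format: VDR-bla line, 16 h compound exposure in 5% CO2 at 37C, then fluorescence intensity after 2 h with LiveBLAzer B/G FRET substrate.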

Experiment [18] has the same target. The experiment in a line: qHTS assay to identify small molecule antagonists of the vitamin D receptor (VDR) signaling pathway (AID 743223; active means well fitted inhibition curve with a large enough effect in the signal ratio in the repeat runs, not every such curve was filed as active; the % refers to the signal ratio). In short, it runs like this:
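Antagonist mode uses 1alpha,25-dihydroxyvitamin D3 at 3 nM final as stimulus. VDR-bla cells receive compounds in DMSO, incubate 16 h at 37C, then a beta-lactamase FRET substrate for 2 h at room temperature before fluorescence measurement.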

The nature of experiment [19]: qHTS assay to identify small molecule antagonists of the vitamin D receptor (VDR) signaling pathway - cell viability counter screen (AID 743225; active means well fitted curve in the direction sought with a large enough effect in the repeat runs; an effect the other way counts as inactive or inconclusive; further: nearly all actives have a fitted effect of over 50% in size). In short, it runs like this: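 Read-out: CellTiter-Glo luminescence measured 30 min after reagent addition at room temperature. Cells were VDR-bla HEK 293T exposed 16 h at 37C, 5% CO2, to compound with 3 nM final calcitriol agonist.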

Experiment [20] addresses Retinoic acid receptor RXR-alpha (Homo sapiens) (UniProt P19793). The experiment is described as follows: qHTS assay to identify small molecule agonists of the RXR signaling pathway (AID 1159527). Further: nearly all actives have a fitted effect of over 35% in size. Further: potency means the concentration at half of the fitted maximal effect. In short, it runs like this: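 Read-out: beta-lactamase FRET ratio (405 nm excitation, 460 and 530 nm emission) after 2 hr substrate loading at room temperature. Cells were RXR-alpha-UAS-bla HEK 293T treated with compounds for 16 hr in 2% charcoal-stripped FBS medium.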

Molecules are shown by their SMILES. Results filed as inconclusive are left out. Activity calls are given as the source filed them. Unless noted, the call rests on the fitted dose curve.

Vitamin D3 receptor (Homo sapiens), sequence (P11473 whole entry, looked up): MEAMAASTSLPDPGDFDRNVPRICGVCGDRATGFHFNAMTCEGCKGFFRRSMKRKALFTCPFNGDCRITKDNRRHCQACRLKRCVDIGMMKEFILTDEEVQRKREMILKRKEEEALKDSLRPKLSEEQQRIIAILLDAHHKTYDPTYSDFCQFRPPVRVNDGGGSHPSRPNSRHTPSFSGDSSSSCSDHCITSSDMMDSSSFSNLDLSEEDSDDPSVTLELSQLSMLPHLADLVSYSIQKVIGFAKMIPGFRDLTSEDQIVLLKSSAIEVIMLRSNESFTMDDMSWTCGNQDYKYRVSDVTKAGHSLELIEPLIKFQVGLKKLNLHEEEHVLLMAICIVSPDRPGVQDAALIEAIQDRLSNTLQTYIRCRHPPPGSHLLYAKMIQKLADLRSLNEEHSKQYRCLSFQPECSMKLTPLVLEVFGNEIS
Bile acid receptor (Homo sapiens), sequence (Q96RI1 whole entry, looked up): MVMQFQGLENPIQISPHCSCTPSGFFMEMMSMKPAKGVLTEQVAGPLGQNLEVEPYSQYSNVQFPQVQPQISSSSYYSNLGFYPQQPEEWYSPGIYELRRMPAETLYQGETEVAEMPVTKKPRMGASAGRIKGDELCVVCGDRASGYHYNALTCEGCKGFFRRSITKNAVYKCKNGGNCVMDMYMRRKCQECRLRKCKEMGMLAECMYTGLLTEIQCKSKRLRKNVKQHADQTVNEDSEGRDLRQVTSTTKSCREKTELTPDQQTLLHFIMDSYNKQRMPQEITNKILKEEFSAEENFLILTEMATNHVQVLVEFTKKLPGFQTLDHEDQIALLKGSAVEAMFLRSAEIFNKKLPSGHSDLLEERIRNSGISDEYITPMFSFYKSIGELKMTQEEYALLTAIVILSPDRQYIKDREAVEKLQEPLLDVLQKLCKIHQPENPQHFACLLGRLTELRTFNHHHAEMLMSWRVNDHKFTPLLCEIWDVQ
Retinoic acid receptor RXR-alpha (Homo sapiens), sequence (P19793 whole entry, looked up): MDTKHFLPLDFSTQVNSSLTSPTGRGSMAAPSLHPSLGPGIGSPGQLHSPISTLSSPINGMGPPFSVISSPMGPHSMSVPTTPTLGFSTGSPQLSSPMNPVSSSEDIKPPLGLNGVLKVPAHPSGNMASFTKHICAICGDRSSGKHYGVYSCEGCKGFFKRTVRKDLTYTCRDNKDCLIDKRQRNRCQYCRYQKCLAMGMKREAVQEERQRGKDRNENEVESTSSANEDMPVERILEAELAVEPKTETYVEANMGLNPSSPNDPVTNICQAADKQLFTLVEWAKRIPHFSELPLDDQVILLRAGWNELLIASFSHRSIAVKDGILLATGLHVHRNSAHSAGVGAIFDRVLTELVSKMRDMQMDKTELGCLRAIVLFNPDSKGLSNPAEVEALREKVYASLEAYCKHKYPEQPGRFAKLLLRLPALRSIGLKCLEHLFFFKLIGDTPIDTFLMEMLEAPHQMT
Peroxisome proliferator-activated receptor delta (Homo sapiens), sequence (Q03181 whole entry, looked up): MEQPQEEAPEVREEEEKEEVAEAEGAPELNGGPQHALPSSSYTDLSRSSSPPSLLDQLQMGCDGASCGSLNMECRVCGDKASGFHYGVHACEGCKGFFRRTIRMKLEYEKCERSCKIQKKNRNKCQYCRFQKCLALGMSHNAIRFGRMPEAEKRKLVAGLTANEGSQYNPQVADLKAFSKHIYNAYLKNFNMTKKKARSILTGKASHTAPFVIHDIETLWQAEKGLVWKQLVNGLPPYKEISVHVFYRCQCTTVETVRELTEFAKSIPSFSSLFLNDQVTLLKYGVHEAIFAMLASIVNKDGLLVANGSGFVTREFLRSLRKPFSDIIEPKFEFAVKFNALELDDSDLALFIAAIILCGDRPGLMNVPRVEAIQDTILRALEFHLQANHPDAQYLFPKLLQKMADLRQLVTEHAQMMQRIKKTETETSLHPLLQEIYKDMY

Take `NC1CCC(CC2CCC(N)CC2)CC1` (stereo not given): the Potency entry in experiment [1], in experiment [2], in [3], in experiment [4], in [5] and in experiment [6] was “inactive” in each case. Further, the Potency result in [7], in [8], in [9], in experiment [10], in experiment [11] and in [12] was “inactive” throughout. The Potency result in experiment [13] and in [14] was “inactive” each time.
Take `CNC(=O)Oc1cc(C)cc(C(C)C)c1`: the Potency entry in [1], in [2], in experiment [4], in experiment [15], in experiment [16] and in experiment [17] was “inactive” in each case. In addition, the Potency result in experiment [18], in experiment [19], in experiment [8], in experiment [9], in experiment [10] and in experiment [11] was “inactive” throughout. Further, the Potency result in experiment [13] and in [14] was “inactive” in each case. Moreover, the Potency in experiment [20] is 11 µM (active).
As to `O=C(CCCCl)c1ccc(F)cc1`, the Potency entry in experiment [1], in experiment [3], in [16], in [19], in [8] and in [9] was “inactive” throughout. The Potency result in [10], in [11], in experiment [13], in experiment [14] and in experiment [20] was “inactive” in each case.
`[O-][Cl+3]([O-])([O-])O`: the Potency result in experiment [1], in [2], in experiment [16], in experiment [7], in [8] and in [9] was “inactive” throughout. For the same compound, the Potency entry in experiment [10], in [11], in [13], in experiment [14] and in experiment [20] was “inactive” in each case.
With `CCC[CH2][Sn]([CH2]CCC)([O]C(C)=O)[O]C(C)=O`, the Potency is 19.7 µM (active) in experiment [4]; 17.5 µM (active) in experiment [16]; 11.1 µM (active) in [8]; 1.97 µM (active) in experiment [10]; 0.0978 µM (active) in experiment [11]; 0.0692 µM (active) in experiment [12]. Further, the Potency entry in experiment [19] and in experiment [9] was “inactive” each time.
Turning to `[C-]1=CC=CC1.[Cl][Zr+2][Cl].c1cc[cH-]c1`, the Potency entry in experiment [1], in [17], in experiment [7], in experiment [19], in [8] and in experiment [9] was “inactive” in each case. In addition, the Potency result in experiment [10], in [11], in experiment [12], in experiment [13] and in experiment [14] was “inactive” in each case.
As to `Cc1ccn2nc(S(=O)(=O)Nc3c(F)cccc3F)nc2n1`, the Potency entry in [1], in experiment [2], in experiment [3], in experiment [4], in experiment [5] and in experiment [15] was “inactive” each time. Further, the Potency entry in experiment [6], in experiment [16], in experiment [17], in experiment [18], in experiment [7] and in [19] was “inactive” in each case. For the same compound, the Potency result in experiment [8], in [9], in [10], in experiment [11], in experiment [13] and in [14] was “inactive” throughout. Further, in [20], the Potency entry was “inactive”.
Take `CC1CN1` (stereo not given): the Potency entry in [1], in experiment [2], in experiment [3], in [15], in experiment [16] and in experiment [7] was “inactive” in each case. For the same compound, the Potency result in experiment [19], in experiment [8], in experiment [9], in [10], in experiment [11] and in experiment [13] was “inactive” throughout. For the same compound, the Potency entry in experiment [14] and in experiment [20] was “inactive” each time.
As to `O.O.O.O.O.O.O=S(=O)([O-])[O-].[Ni+2]`, the Potency result in [1], in experiment [3], in [16], in experiment [7], in [19] and in experiment [8] was “inactive” each time. In addition, the Potency entry in experiment [9], in experiment [10], in [11], in [13], in experiment [14] and in experiment [20] was “inactive” each time.
